Data reported in PubChem BioAssay AID429 (Emory University Molecular Libraries Screening Center, 2006).
In all, about 64,000 compounds went through this assay and about 220 (0.34%) were called active.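 Rule for the calls: active = inhibition above 50%; inactive = the rest.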 The full list was thinned out, with actives kept by preference.

Target: Heat shock protein HSP 90-alpha (Homo sapiens) (UniProt P07900)
Assay: Hsp90 geldanamycin-site probe displacement – cell lysate, fluorescence polarization, NCI-N417 lysate, primary screen (AID 429);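 note: 0% = tracer plus lysate wells and 100% = tracer alone without lysate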
Details: NCI-N417 lysate Hsp90, Cy3B-geldanamycin FP displacement; at 30 µM; stronger effect = higher value

| Structure (SMILES) | inhibition |
| --- | --- |
| CN(c1ccc(C(=O)NCCC2=CCCCC2)cc1)S(C)(=O)=O | -2.17% (inactive) |
| CCN(CC)Cc1c(C(=O)OC)nnn1-c1nonc1N | -0.51% (inactive) |
| Cc1ccc(C)c(NS(=O)(=O)c2cc(Br)cnc2N)c1 | 0.39% (inactive) |
| CC(C)n1c(NCc2c[nH]c3ccccc23)nc2ccccc21 | 1.28% (inactive) |
| CS(=O)(=O)NCc1ccc(C(=O)NCc2ccccc2)cc1 | -1.87% (inactive) |
| Cc1ccc(NC(=O)CS(=O)CC(=O)N(c2ccccc2)C(C)C(=O)NC2CCCC2)cc1 (stereo not given) | -0.1% (inactive) |
| O=C(NCCCN1CCN(Cc2ccccc2)CC1)C1CCN(S(=O)(=O)N2CCCC2)CC1 | -1.77% (inactive) |
| O=C(CCC(=O)c1cccs1)NCc1ccccc1 | -2.27% (inactive) |
| NC(=O)C1=CN(C2OC(COP(=O)(O)OP(=O)(O)OC[C@H]3O[C@@H](n4cnc5c(N)ncnc54)C(OP(=O)(O)O)[C@H]3O)C(O)C2O)C=CC1 (stereo not given in full) | -0.66% (inactive) |
| CC1OC2C(OC1C)N(S(C)(=O)=O)CCN2S(C)(=O)=O (stereo not given) | -2.81% (inactive) |
| CC(c1cccnc1)N(CCN(C)C)C(=O)Nc1ccc(Cl)c(Cl)c1 (stereo not given) | -1.45% (inactive) |
| CS(=O)(=O)N1CCCC(C(=O)N2CCOCC2)C1 (stereo not given) | -0.69% (inactive) |
| COC1(C2=NCCN2)COc2ccccc2O1 (stereo not given) | 1.52% (inactive) |
| Cc1coc2c(O)cc3c(c12)OC1(N2CCCCC2)C(=O)NCCCC31 (stereo not given) | 96.8% (active) |
| COc1cc(N=C2C=CC(=O)C=C2)c2ncccc2c1 | 3.25% (inactive) |
| COc1cc(OC)cc(-c2nc3nc(C)c(CCC(=O)NCc4ccco4)c(C)n3n2)c1 | 1.84% (inactive) |
| CCCc1nc2ccccc2c(=O)n1/N=C/c1ccc(O)c(O)c1 | 70.7% (active) |
| CCN(CC)S(=O)(=O)c1cccc(C(=O)Nc2cc(C)nn2-c2nc(C)cc(C)n2)c1 | -2.41% (inactive) |
| CC[C@@H]1Cc2cc(O)ccc2C2=C1c1ccc(O)cc1C[C@H]2CC | 14.4% (inactive) |
| O=C(c1ccc2c(c1)OCO2)N1CCNc2ccccc2C1 | -1.64% (inactive) |
| CN(C)CCOC(=O)C(c1ccccc1)C1(O)CCCC1 (stereo not given) | -3.68% (inactive) |
| CC12CCC(C(=O)N(CCC#N)CCC#N)(CC1=O)C2(C)C (stereo not given) | -2.19% (inactive) |
| Cc1noc(C)c1S(=O)(=O)N(CC(=O)Nc1ccc2c(c1)OCCO2)c1ccc(C(C)C)cc1 | -1.54% (inactive) |
| COc1cc(C2C(C(=O)Nc3ccc(F)cc3)=C(C)Nc3nc(CCCO)nn32)cc(OC)c1OC (stereo not given) | -1.54% (inactive) |
| O=C(NCCc1ccc(Cl)cc1)C1CC(=O)N(C2CCCCC2)C1 (stereo not given) | -0.35% (inactive) |
| COc1ccccc1OCCOc1ccc(/C=N/n2cnnc2)cc1 | -1.96% (inactive) |
| Cc1ccc(C2(c3ccc(C)cc3)NC(=O)N(Cc3c(C)noc3C)C2=O)cc1 | 1.01% (inactive) |
| CCOc1cc(CO)ccc1OCC(=O)N1CCCCC1 | 1.83% (inactive) |
| Cc1ccc(C)c(N(CC(=O)NCc2ccco2)C(=O)CCC(=O)Nc2ccccn2)c1 | -5.16% (inactive) |
| COc1ccc(C2CC(c3ccc(C)cc3)Nc3ncnn32)cc1 (stereo not given) | -1.24% (inactive) |
